This excerpt belongs to a sample that is enriched for hits.
Pf apPOL block: Pf-apPOL DNA polymerase inhibition; actives 0.25% (n = 210,000); inhibition, % at 10 µM; Recombinant Pf-apPOL, molecular beacon fluorescence, 1.5 h
mHTT CaM bind: inhibitors of human mutant huntingtin-calmodulin interaction | AlphaScreen His-mHTT/GST-CaM binding, luminescence | actives 3.6% (n = 190,000) | inhibition, % at 15 µM | P42858;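 note: 0% = both proteins with DMSO and 100% = one protein alone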
* hit, by the source's call; . = no result given. Cut-off read from the data, not from the text of the source: active = inhibition above about 50%; inactive = the rest.

SMILES	Pf apPOL block	mHTT CaM bind
COc1ccccc1[C@H]1C(c2cccc(Cl)c2)=NN(c2ccccc2)[C@@H]1CO	-9.2	65.7*
COc1ccccc1NC(=O)CSc1nc(-c2ccccc2)cn1-c1ccccc1OC	0.7	34.0
CCOc1ccc(Nc2nc(-c3sc(NC(C)=O)nc3C)cs2)cc1	8.2	64.2*
N#CC1=C(N)Oc2n[nH]c(C34CC5CC(CC(C5)C3)C4)c2C1c1cccnc1 (centres undefined)	-0.2	11.0
CC(C)NC(=O)N1CC(c2nc(-c3ccc(F)cc3)no2)C2(CCOCC2)C1 (centres undefined)	-6.5	1.0
COc1ccc(C)cc1C(=O)C1CC(C(=O)O)C(C)(C)C1C (centres undefined)	58.7*	3.6
CC(=O)C1=C(C)NC(SCC(N)=O)=C(C#N)C1c1cccc([N+](=O)[O-])c1 (centres undefined)	-2.9	0.0
CC1C(=O)N(Cc2cn(CC3CCCCC3)nn2)CCS(=O)(=O)N1Cc1ccc(-c2ccccc2)cc1 (centres undefined)	-0.1	72.8*
C=CCOc1ccccc1CNc1ccccc1F	2.6	-87.0
COc1ccc(-c2nc3ccc(C)cn3c2NC(=O)C(Cl)Cl)cc1OC	33.2	52.2*
O=[N+]([O-])c1ccc(N2CCOCC2)cc1Sc1ccccn1	-5.3	0.9
Cc1ccccc1C(=O)NC(NC1CCS(=O)(=O)C1)C(Cl)(Cl)Cl (centres undefined)	-0.4	3.0
COc1ccc(CN2COc3ccc4c(c3C2)OC(=Cc2cccnc2)C4=O)cc1	-7.5	-1.7
CC(C)Cn1cc(C(N)=O)c2ccccc2c1=O	-5.0	-4.2
O=S(=O)(Nc1cccc(Br)c1)c1cccc2cccnc12	-2.1	-2.0
Fc1cccc(NCc2ccco2)c1	1.6	14.5
O=C1c2ccccc2C(=O)c2c1oc1c3c(ccc21)OCN(CCC1=CCCCC1)C3	-0.9	79.0*
COc1ccc(C2CC(c3cc(Cl)ccc3O)=NC3(CCN(C(C)=O)CC3)N2)cc1 (centres undefined)	-4.3	100.3*
O=C1Nc2c(Cl)cccc2C1=Nc1ccc(Br)cc1	-0.1	2.0
C#CC[N+](C)(C)Cc1c(C)ccc2ccccc12	.	-3.9
CCOc1cccc2c1OC(c1ccc(F)c(F)c1)N1N=C(c3ccco3)CC21 (centres undefined)	-29.2	14.0
CC1(C)CC(=O)C2=C(C1)Nc1nc(-c3ccc(O)cc3)nn1C2c1ccccc1 (centres undefined)	-0.4	-8.5
Cc1sc2cc(C(=O)N3CCN(C)CC3)[nH]c2c1CN1CCOCC1	-2.5	6.6
O=C(NCc1ccccn1)c1ccc2c(c1)OCO2	-0.6	100.2*
COCCNC(=O)c1ccccc1N(Cc1ccccc1)S(=O)(=O)c1ccccc1	7.1	8.8
SMILES	Pf apPOL block	mHTT CaM bind
CC(Oc1ccc(Cl)cc1Cl)C(=O)Nc1ncccn1 (centres undefined)	-1.5	-5.0
CN(CC(=O)Nc1cccc(F)c1)S(=O)(=O)c1ccc2[nH]c3c(c2c1)CCCC3	-0.8	41.8
c1ccc2c3c([nH]c2c1)CCCCCC3	-7.3	.
CCc1ccc(S(=O)(=O)N=C2C=CC(=O)C(Br)=C2)cc1	-3.3	72.0*
Cc1nc(O)c(C(c2cccc([N+](=O)[O-])c2)c2c(O)nc(C)[nH]c2=O)c(=O)[nH]1	2.2	3.0
CC1(C)CC(=O)C2=C(C1)N=C1c3ccccc3C(=O)C1C2c1ccc([N+](=O)[O-])cc1 (centres undefined)	-3.2	35.0
CCCC(=O)N1CCc2c(c(C(=O)NCc3ccc(Cl)cc3)nn2C)C1	-9.6	83.9*
Cc1ccnc(Nc2nc(-c3ccc(O)c(O)c3)cs2)c1	0.5	92.0*
Cn1ccc2c(N(c3ccccc3)C3CCCCC3)cc3c(c21)C1CCC3O1 (centres undefined)	-4.8	23.5
O=[N+]([O-])c1ccccc1-c1ccc(/C=C/c2ccncc2)o1	6.0	69.0*
COc1cccc(C(=O)Nc2cccc3cccnc23)c1	-1.6	-46.0
Cc1ccc(C(C(=O)Nc2ccc3c(c2)OCO3)N(C)C(=O)Cc2c[nH]c3ccccc23)cc1 (centres undefined)	-4.2	93.0*
N#Cc1sc2c(C#N)c(N)sc2c1N	.	-4.5
O=C(NCC1CCN(c2ncccn2)CC1)c1cccc(C(F)(F)F)c1	-6.0	-18.0
COc1ccc(CCC(=O)N2CC(c3nc(C4CC4)no3)C2)cc1	-8.3	-13.1
C#CCSc1ccccc1C(=O)O	-3.5	-6.8
CC1=C(C#N)C(=O)N(CC(C)O)C(=O)/C1=C\c1ccc(-c2cccc(Cl)c2C)o1 (centres undefined)	-8.3	75.0*
Fc1ccc2c(c1)C1C=CCC1C(c1ccc(Cl)cc1)N2 (centres undefined)	-0.5	75.0*
